# Source: PubChem (National Center for Advancing Translational Sciences (NCATS))
# D2 PAM-1: positive allosteric modulators of human D2 dopamine receptor | HEK293 T-REx D2, calcium flux, EC20 dopamine potentiation | potentiation, % at 10 µM | 0.34% of 340,000 active | AID 485347;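 active means potentiation over 3 SD above the plate norm, cut at about 30% in these data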; further: 0% is about no effect
# Target sequence (P14416 whole entry, looked up): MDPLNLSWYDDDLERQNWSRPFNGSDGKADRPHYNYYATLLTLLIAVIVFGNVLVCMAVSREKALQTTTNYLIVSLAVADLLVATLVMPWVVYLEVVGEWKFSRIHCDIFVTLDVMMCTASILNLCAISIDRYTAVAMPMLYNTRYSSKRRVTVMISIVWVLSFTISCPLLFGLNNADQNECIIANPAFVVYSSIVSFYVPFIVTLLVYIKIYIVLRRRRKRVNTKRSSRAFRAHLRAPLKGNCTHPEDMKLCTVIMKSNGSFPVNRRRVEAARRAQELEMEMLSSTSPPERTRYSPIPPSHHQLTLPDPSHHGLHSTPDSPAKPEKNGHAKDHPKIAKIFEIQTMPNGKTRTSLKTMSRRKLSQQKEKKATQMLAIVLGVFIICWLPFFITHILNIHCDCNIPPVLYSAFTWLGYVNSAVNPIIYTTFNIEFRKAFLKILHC
#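 Using a no-wash calcium dye in inducible, force-coupled HEK293 Trex cells expressing D2, we tracked fluorescence each second for 180 s after compound, then for 180 s after EC20 dopamine to detect augmented signalling.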
# D2 PAM-2: potentiates the human D2 dopamine receptor allosterically; DiscoveRx D2 beta-arrestin cells, luminescence, 90 min; 100% = 57 uM dopamine signal; potentiation, % (concentration not given with the values); 0.23% of 360,000 active; AID 624464; in the data active means potentiation above about 50%; inconclusive means mostly about 30% to 49%
#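 PathHunter beta-arrestin assay in DiscoveRx D2 cells. Compounds were added with an EC20 of dopamine (50 nM final) for 90 min at 37 deg C. Luminescence was read 1 h after detection reagent, with 57 uM dopamine as the EC100 control.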
# D2 ag-1: activates the human D2 dopamine receptor. P14416. HEK293 T-REx D2 cells, calcium flux agonist mode. activation, % at 2 µM. 0.53% of 340,000 active. AID 485358;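 active means activation over 3 SD above normal in the single-dose calcium agonist read, cut at about 30% in these data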; further: 0% is about no effect
#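 HEK293 Trex D2 cells, tetracycline-induced, o/n 30 C 5% CO2; no-wash Ca dye, RT 30–90 min; 10-cycle baseline, 23 nl cpd added, kinetic Ca read 180 s; agonist hits = positive Ca response.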
# D2 ag-2: activates the human D2 dopamine receptor; P14416; AID 624465; 0.084% of 360,000 active; activation, % (test concentration not listed); DiscoveRx PathHunter D2 beta-arrestin, luminescence, 90 min; 100% = 57 uM dopamine signal; in the data active means activation above about 40%; inconclusive means between about 15% and that limit
#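 DiscoveRx PathHunter D2 beta-arrestin cells (2,100/well) attached overnight, then compound-stimulated 90 min at 37 C in HBSS/10 mM HEPES/0.1% Tween-20 buffer; beta-galactosidase complementation read by luminescence after 1 h at ambient temperature. Dopamine 57 uM final (EC100) as control.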
# D2 antagonist: antagonists of human D2 dopamine receptor; inhibition, % at 10 µM; HEK293 TREx D2 cells, calcium flux, dopamine EC80; P14416; 2% of 340,000 active; in the data active means inhibition above about 30%; inactive means below that, where a call was filed; further: 0% is about no effect
#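 Calcium flux kinetic readout in an inducible HEK293 TREx D2 line plated overnight at 30 C. After 180 s compound exposure, an EC80 dopamine challenge follows with another 180 s kinetic read to detect antagonism.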
# The depositor's hits bear a star; ? = inconclusive; . = not tested or not shown. A selection: hits, their analogues and other compounds. The true share with any hit is near 2.4%.
SMILES,D2 PAM-1,D2 PAM-2,D2 ag-1,D2 ag-2,D2 antagonist
O=C(Nc1ccccc1N1CCOCC1)c1cc(-c2ccco2)nc2ccccc12,7,16,0,2,2
O=C(c1ccccc1F)N1CCCc2ccccc21,39*,0,0,-1,-10
O=C(CN1CCC(C(=O)c2ccc(F)cc2)CC1)Nc1ccc(F)cc1,-25,-34,0,-2,10
CCCn1c(CN2CCN(C(=O)OCC)CC2)nc2cc(NC(=O)CC)ccc21,-19,-4,-1,-1,7
O=C(c1ccc(S(=O)(=O)Nc2ccccc2)cc1)N1CCC1,1,-20,-1,-2,1
COc1ccccc1Cn1ccn(CC(=O)Nc2c(C)cc(C)cc2C)c(=O)c1=O,4,.,0,.,.
CC[C@@H](C(=O)[C@@H](C)[C@@H](O)[C@H](C)[C@@H]1O[C@@H]([C@@H](CC)C(=O)O)CC[C@@H]1C)[C@H]1O[C@]2(C=C[C@@H](O)[C@]3(CC[C@@](C)([C@H]4CC[C@](O)(CC)[C@H](C)O4)O3)O2)[C@H](C)C[C@@H]1C,.,64*,.,13,.
O=C(c1ccc(C(=O)N2CCCCCC2)cc1)N1CCCCCC1,32*,1,0,-4,5
COc1ccc(OC)c(CCNC(=O)C(C)n2c(C)c3cnn(-c4ccccc4)c(=O)c3c2C)c1 (configuration not stated),-3,.,0,.,.
Cc1ccccc1/C(N)=N/OC(=O)/C=C/c1ccccc1,0,87*,0,?,7
N#Cc1c(/N=C/c2ccc(Br)s2)sc2c1CCC2,3,2,0,9,-30
Cc1ccccc1C(=O)Nc1ccnn1C1CCN(Cc2ccncc2)CC1,-18,3,1,-5,31*
O=C1c2ccccc2C(Nc2ccc(S(=O)(=O)N3CCCCCC3)cc2)N1c1ccccn1 (configuration not stated),-9,-7,-1,-3,20
CCc1ccc(NC(=S)NC2CCN(Cc3ccccc3)CC2)cc1,-25,-28,4,-3,98*
CCc1cccc(C)c1NC(=O)C1CCCN1S(=O)(=O)c1cccc2nsnc12 (configuration not stated),0,.,-1,.,.
COc1ccccc1-n1c(SCC(=O)N2CCOCC2)nc2cccnc21,-5,-3,0,-4,60*
CCCSc1nnc(NC(=O)c2cc(=O)c3ccccc3o2)s1,3,.,0,.,.
COc1ccc(CNC(=O)C2CCN(S(=O)(=O)c3ccc4c(c3)CCCN4C(C)=O)CC2)cc1,-6,.,.,.,.
CC(C)(CC(=O)OCC(=O)Nc1ccc(F)c(Cl)c1)CC1=NS(=O)(=O)c2ccccc2N1,-16,.,1,.,.
Cc1cc(C)c(C(=O)OCc2csc(CC(=O)Nc3ccccc3C)n2)c(C)c1,13,0,0,2,-8
CS(=O)(=O)N1CCCC(C(=O)NCCCN2CCC(Cc3ccccc3)CC2)C1 (configuration not stated),-30,-24,1,-1,46*
O=C(Cn1c(=O)oc2cc(Cl)ccc21)Nc1cccc(C(F)(F)F)c1,-9,.,1,.,.
COCCn1c(=S)[nH]c2cc(C(=O)NCCCN3CCOCC3)ccc2c1=O,12,-5,1,-1,-6
COc1cc(OC)cc(C(=O)NCC(=O)Nc2ccc(OC)c(Cl)c2)c1,-20,-17,-1,3,37*
Cc1ccccc1CN1C[C@@H]2C[C@@H](c3cnc(N4CCOCC4)s3)N3CCC[C@@]23C1=O,1,-7,1,1,37*
SMILES,D2 PAM-1,D2 PAM-2,D2 ag-1,D2 ag-2,D2 antagonist
Cc1ccc(N=Cc2sc(O)c3ccccc23)c(C)c1,-9,?,11,-7,58*
CCc1cccc(C)c1NC(=O)c1ccc(CN2CCc3ccccc3C2)cc1,-27,-35,-1,-2,55*
Cc1cc(Cl)ccc1NC(=O)CN1CCN(C(=O)c2ccco2)CC1,4,4,1,2,4
COc1cc(S(=O)(=O)N2CCC(c3nc4ccccc4s3)CC2)ccc1S(=O)(=O)N1CC(C)CC(C)C1 (configuration not stated),34*,-7,0,0,18
COc1ccc(NC(=O)C2CCCNC2)cc1OCC(C)C (configuration not stated),5,-2,0,3,-3
COc1ccc(N(CC(=O)NCCc2ccc(OC)c(OC)c2)S(=O)(=O)c2c(C)noc2C)cc1,-2,-2,1,64*,-12
Cc1cc2oc(=O)cc(CN3CCCCC3C)c2cc1Cl (configuration not stated),-4,3,-1,-5,4
COc1ccc(CSc2nc(C)[nH]c2[N+](=O)[O-])cc1[N+](=O)[O-],-7,-3,-1,-1,-9
C=CCNc1nc(C(=O)OCC(=O)Nc2c(Cl)cccc2C(F)(F)F)cs1,-4,-1,0,2,36*
Nc1nccc(-c2ccc(-n3cccc3)cc2)n1,50*,-8,0,-1,-6
COc1cc(N=c2c([N+](=O)[O-])nn(-c3ccc4c(c3)OCCO4)n2O)cc(OC)c1,-2,68*,1,9,1
O=C1CCCCCC1C1(O)C(=O)Nc2ccccc21 (configuration not stated),42*,-4,1,2,-4
COc1ccc(-c2nc(S(=O)(=O)c3ccc(Cl)cc3)c(N3CCCCCC3)o2)cc1,-12,.,0,.,.
CCOc1ccc(C(=O)NCc2ccc3c(c2)CCN3C(=O)c2ccc(C)cc2)cc1OCC,-7,.,-1,.,.
Cc1ccc(C)c(N2CCN(S(=O)(=O)c3cn(C)c(C)n3)CC2)c1,5,.,1,.,.
O=C(Nc1ccncc1)c1cc2ccccc2cc1O,20,137*,3,?,0
Cc1ccc(NS(=O)(=O)c2c(C)nc3sccn3c2=O)cc1,-2,-4,1,-1,9
COc1cc(CN2CCN(Cc3ccc(C)cc3)C(CCO)C2)cc(OC)c1O (configuration not stated),-18,-16,1,3,57*
Cc1cc(C)c(NC(=O)C2CCCN(S(=O)(=O)c3c(C)noc3/C=C/N(C)C)C2)c(C)c1 (configuration not stated),-1,-3,0,-2,33*
O=C(COC(=O)/C=C/c1ccccc1)Nc1ccccc1Br,-7,-4,-1,-3,40*
Cc1cc(C)c2c(c1)c1nnc(SCCN3CCCCC3)nc1n2C,-10,-19,-2,-2,1
CC(=O)C(=Nc1ccccc1Cl)NNc1ccc(Cl)cc1,34*,?,1,?,1
CN(C(=O)Cn1c(=O)n(Cc2ccc(C(=O)NCc3ccc4c(c3)OCO4)cc2)c(=O)c2ccccc21)c1ccccc1,-12,.,2,.,.
